In the library only some 2.5% were active in any assay of this set; here they are far more common.
MLL AF4-AF9 inh – MLL-AF4/AF9 protein interaction inhibition | inhibition, % at 10 µM | AlphaScreen, biotin-AF4 peptide binding to FLAG-AF9 | AID 651704 | actives 0.47% (n = 350,000);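 active = every replicate reaching a set inhibition limit, whatever the replicate mean, cut at about 25% in these data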
NSD2 HMT inh – inhibitors of human histone methyltransferase NSD2. AID 743445. NSD2 peptide methylation, AlphaScreen, 120 min. inhibition, % at 12.5 µM. actives 0.54% (n = 310,000). O96028; in the data active = inhibition above about 50%
rRNA inh HTS – inhibits bacterial ribosomal RNA function over humanized ribosomes. E. coli WT GFP vs humanized-ribosome RFP mutants, fluorescence, 24 h; stronger effect = lower value; DMSO median 0, no signal -100. GFP signal change (wild-type ribosome), % (concentration not given with the values). actives 1.6% (n = 350,000). AID 720706;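 active = significant combined selectivity score with lowered wild-type GFP, culture density cut under 30%, mutant RFP and density less affected; inactive = any of these conditions unmet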
CASP6 VEID inh – caspase-6 (human) enzyme inhibition; P55212; purified caspase-6, Z-VEID-R110 cleavage fluorescence; inhibition, % at 12.5 µM; actives 0.53% (n = 350,000); AID 686996;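 active = mean inhibition across replicates at least about 35%, with every replicate also reaching that limit, limit read from the data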
Target sequence (P55212 24-179 limits assumed): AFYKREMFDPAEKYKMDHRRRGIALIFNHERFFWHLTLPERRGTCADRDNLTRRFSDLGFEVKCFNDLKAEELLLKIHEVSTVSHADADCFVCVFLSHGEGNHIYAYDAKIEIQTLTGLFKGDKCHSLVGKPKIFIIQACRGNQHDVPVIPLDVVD
Target sequence (P55212 194-293 limits assumed): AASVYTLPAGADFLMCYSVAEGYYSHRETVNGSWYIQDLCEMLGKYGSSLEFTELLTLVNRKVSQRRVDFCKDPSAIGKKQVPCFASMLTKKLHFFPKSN
RAD52 inh – blocks human RAD52 DNA annealing; actives 0.46% (n = 360,000); AID 651710; inhibition, % at 18.7 µM; recombinant RAD52 DNA annealing, FRET fluorescence; P43351;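 active = every replicate showing at least 50% inhibition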
Target sequence (P43351 whole entry, looked up): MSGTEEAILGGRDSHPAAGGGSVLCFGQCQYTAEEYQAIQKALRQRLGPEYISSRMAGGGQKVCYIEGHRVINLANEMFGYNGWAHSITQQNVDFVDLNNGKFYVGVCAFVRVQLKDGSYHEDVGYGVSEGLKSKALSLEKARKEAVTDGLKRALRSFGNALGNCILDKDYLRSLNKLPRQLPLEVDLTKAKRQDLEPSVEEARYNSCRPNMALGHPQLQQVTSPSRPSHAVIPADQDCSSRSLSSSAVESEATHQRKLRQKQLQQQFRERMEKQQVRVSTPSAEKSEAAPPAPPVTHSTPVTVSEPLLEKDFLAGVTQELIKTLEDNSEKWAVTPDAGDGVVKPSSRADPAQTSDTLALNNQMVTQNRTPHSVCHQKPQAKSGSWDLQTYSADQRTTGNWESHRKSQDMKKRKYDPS
Of the large screens only hits and unclear results are named; the others gave an inactive call.

CCCCCc1ccc(CC(=O)N2CCOCC2)cc1	CASP6 VEID inh 50
Oc1c(Br)cc(Br)cc1C=NCc1ccccc1	none
N=C1/C(=C\c2ccc(-c3cccc(C(=O)O)c3)o2)C(=O)N=C2SC=C(c3ccccc3)N12	CASP6 VEID inh 50 (no result: NSD2 HMT inh)
COc1cccc(/C=N/Nc2nc3ccccc3[nH]2)c1O	none
COc1ccc(CNC(=O)C2CCC(CNS(=O)(=O)c3cccc4cccnc34)CC2)cc1 (centres undefined)	none
CN(C)CC#Cc1ccc([C@H]2[C@H](CO)N3CCCCN(C(=O)CN(C)C)C[C@@H]23)cc1	RAD52 inh 74 (no result: NSD2 HMT inh)
Cc1nn(-c2ccccc2)c(C)c1NC(=O)COc1ccc2ccccc2c1	rRNA inh HTS -20
O=S(=O)(NCCc1ccncc1)c1ccc(Br)cc1	none (no result: MLL AF4-AF9 inh, rRNA inh HTS, CASP6 VEID inh, RAD52 inh)
C=CC[C@]12N=C(c3ccc(OCCCO)cc3)O[C@H]1c1ccccc1CN(Cc1ccccc1)C2=O	none (no result: NSD2 HMT inh, rRNA inh HTS)
Cn1cc(C(CC(=O)O)C(=O)O)c2ccccc21 (centres undefined)	CASP6 VEID inh 43
Cc1nc(CC(=O)NNS(=O)(=O)c2ccc3ccccc3c2)cs1	none (no result: MLL AF4-AF9 inh, rRNA inh HTS, CASP6 VEID inh, RAD52 inh)
Cc1ccc(/C=N/Nc2ncc(Cl)cc2Cl)s1	rRNA inh HTS -22
C[C@H](NC(=O)C[C@H]1C[C@H]2c3cc(NC(=O)c4cccnc4)ccc3O[C@H]2[C@H](CO)O1)c1ccccc1	none (no result: NSD2 HMT inh)
O=C(C[C@@H]1CC[C@@H]2[C@H](COC[C@@H](O)CN2Cc2ccccc2)O1)NCCCN1CCOCC1	none (no result: NSD2 HMT inh)
CN1CCN(C(=O)C[C@H]2CC[C@@H]3[C@H](COC[C@@H](O)CN3C(=O)C3CC3)O2)CC1	none (no result: NSD2 HMT inh)
NC(=O)NCc1ccccc1Cl	none
C[C@@H]1CN([C@H](C)CO)C(=O)c2cc(NS(=O)(=O)c3cccs3)ccc2O[C@@H](C)CCCCO[C@@H]1CN(C)C	none (no result: NSD2 HMT inh)
COC(=O)N/N=C/c1cc(Cl)c(OCc2ccccc2F)c(OC)c1	rRNA inh HTS -15.6
C(=N\Nc1nc2ccccc2s1)/c1ccccn1	rRNA inh HTS -30
COc1ccc(-c2c(C#N)c(C)nc3c2C(=O)c2ccccc2-3)cc1	none (no result: MLL AF4-AF9 inh, rRNA inh HTS, CASP6 VEID inh, RAD52 inh)
CC(=O)Oc1cc(C(=O)OCC(=O)NC23CC4CC(CC(C4)C2)C3)cc(OC(C)=O)c1OC(C)=O	CASP6 VEID inh 41 (no result: NSD2 HMT inh)
CN1CCCCN2[C@H](CO)[C@H](c3ccc(C#Cc4ccccc4F)cc3)[C@H]2C1	RAD52 inh 69.1 (no result: NSD2 HMT inh)
CCNC(=S)N1CCc2cc(OC)c(OC)cc2C1COc1ccc(F)cc1 (centres undefined)	rRNA inh HTS -31
CC(C)c1ccc2c(c1)C(N1CCN(C)CC1)Cc1cccnc1S2 (centres undefined)	rRNA inh HTS -22
COc1ccc(S(=O)(=O)Nc2ccc3c(c2)C(=O)N([C@@H](C)CO)C[C@@H](C)[C@@H](CN(C)CC2CC2)OCCCC[C@@H](C)O3)cc1	none (no result: NSD2 HMT inh)
Oc1ccc(Cl)cc1CNCc1cccc2ccccc12	rRNA inh HTS -24 (no result: NSD2 HMT inh)
Cc1nnn(C23CC4CC(CC(CC(=O)Nc5ccc(C)c(C)c5)(C4)C2)C3)n1	rRNA inh HTS -19
Cc1ccc(S(=O)(=O)N(C)C[C@H]2OCCCC[C@H](C)Oc3ccc(NS(=O)(=O)c4ccc(Cl)cc4)cc3C(=O)N([C@@H](C)CO)C[C@@H]2C)cc1	none (no result: NSD2 HMT inh)
Cc1nn(-c2ccccc2)c(C)c1NC(=O)COc1ccc(C#N)cc1	none
COc1ccc(NC(=O)N(C)C[C@@H]2Oc3ncc(C#CCC(C)C)cc3C(=O)N([C@@H](C)CO)C[C@H]2C)cc1	none (no result: NSD2 HMT inh)
S=c1[nH]nc(-c2ccco2)n1/N=C/C(Cl)=C/c1ccccc1	rRNA inh HTS -36.4
COc1ccc(NC(=O)NC[C@H]2CC[C@H]3[C@H](CN3Cc3ccccc3C(=O)O)O2)cc1	RAD52 inh 54 (no result: NSD2 HMT inh, rRNA inh HTS)
CO[C@@H]1CN(C)C(=O)c2ccc(NS(C)(=O)=O)cc2OC[C@H](C)N(S(C)(=O)=O)C[C@H]1C	none (no result: NSD2 HMT inh)
C[C@@H]1CN(C)C(=O)c2cc(NS(C)(=O)=O)ccc2O[C@@H]1CN(C)C	none (no result: MLL AF4-AF9 inh, NSD2 HMT inh, CASP6 VEID inh, RAD52 inh)
CN(Cc1ccccc1)C(=O)c1[nH]cnc1C(=O)Nc1ccc(Cl)cc1	none (no result: NSD2 HMT inh)
O=C1N[C@H](Cc2ccccc2)COCc2cn(nn2)CC[C@H]1Cc1ccc(-c2ccccc2)cc1	none (no result: MLL AF4-AF9 inh, NSD2 HMT inh, CASP6 VEID inh, RAD52 inh)
COc1cccc(C2=Nc3cccc4cccc(c34)N2)c1	MLL AF4-AF9 inh 33 (no result: rRNA inh HTS)
Cc1ccc(-c2ccc3c(c2)O[C@@H](CN(C)S(C)(=O)=O)[C@@H](C)CN([C@H](C)CO)S3(=O)=O)cc1	none (no result: NSD2 HMT inh)
O=C(CSCc1c(Cl)cccc1Cl)Nc1cccnc1	rRNA inh HTS -24
CC(C)NC(=O)N1[C@H](CO)[C@@H]2c3ccccc3N(C(=O)Nc3ccc(F)cc3)C[C@@H]21	none (no result: NSD2 HMT inh)
CN(CCc1ccccc1)c1cc2c(c3c1ccn3C)C1CCC2O1 (centres undefined)	MLL AF4-AF9 inh 28 (no result: NSD2 HMT inh)
C[C@H](CO)N1C[C@H](C)[C@H](CN(C)S(C)(=O)=O)Oc2ccc(NC(=O)Nc3cccc4ccccc34)cc2C1=O	none (no result: NSD2 HMT inh)
C[C@@H](NC(=O)C[C@@H]1CC[C@@H](NC(=O)CN2CCOCC2)[C@@H](CO)O1)c1ccccc1	CASP6 VEID inh 63 (no result: NSD2 HMT inh)
COc1ccc(C2(C)CC(C)(C)Nc3ccccc32)cc1 (centres undefined)	rRNA inh HTS -29
O=C(Nc1cc(F)ccc1F)N[C@H]1C=C[C@@H](CC(=O)N2CCc3ccccc3C2)O[C@H]1CO	none (no result: NSD2 HMT inh)
Cc1csc(=O)n1CC(=O)OCC(=O)NCc1ccc(F)cc1	CASP6 VEID inh 59
COc1ccc2nc(C)cc(N/N=C/c3cccc(OC)c3O)c2c1	MLL AF4-AF9 inh 25
COc1ccc(/C=C/c2nc(-c3ccccc3O)n[nH]2)cc1OC	none (no result: MLL AF4-AF9 inh, rRNA inh HTS, CASP6 VEID inh, RAD52 inh)
CN1C(=O)C(N=Nc2ccc([N+](=O)[O-])cc2)SC1=S (centres undefined)	MLL AF4-AF9 inh 44
CN(C)CC#Cc1ccc([C@@H]2[C@@H](CO)N3CCCCN(C(=O)C4CC4)C[C@@H]23)cc1	none (no result: NSD2 HMT inh, rRNA inh HTS)
CC(=O)N[C@@H]1C=C[C@H](CC(=O)NCc2ccc(Cl)cc2)O[C@H]1CO	none (no result: NSD2 HMT inh)
Cc1ncc(CSc2nnnn2-c2ccccc2)c(N)n1	rRNA inh HTS -21
C[C@H]1CN([C@@H](C)CO)C(=O)Cc2cc(NC(=O)CCCCCC(=O)Nc3ccccc3N)ccc2O[C@H]1CN(C)Cc1ccc(C(F)(F)F)cc1	none (no result: NSD2 HMT inh)
COc1cccc(Nc2nc(NCCO)nc(N3CCCC3)n2)c1	rRNA inh HTS -24.9 (no result: NSD2 HMT inh)
CCN(CC)c1ccc(NC(=O)CSc2nc(C)cc(=O)[nH]2)cc1	rRNA inh HTS -14 (no result: NSD2 HMT inh)
C[C@@H]1CCCCO[C@H](CN(C)CC2CC2)[C@H](C)CN([C@H](C)CO)C(=O)c2cc(NC(=O)C3CCCCC3)ccc2O1	none (no result: NSD2 HMT inh)
CCOC(=O)c1cc(CC)sc1NC(=O)C1CC(=O)NN1Cc1ccccc1 (centres undefined)	none
COc1cccc(NC(=O)C[C@H]2CC[C@@H]3[C@H](COc4ccc(NC(=O)C5CCCC5)cc4C(=O)N3C)O2)c1	none (no result: MLL AF4-AF9 inh, NSD2 HMT inh, CASP6 VEID inh, RAD52 inh)
O=C(O)CN1C(=O)/C(=C\c2cc(Br)ccc2OCc2ccc(Cl)cc2)SC1=S	CASP6 VEID inh 77
COc1cccc(NC(=O)N2CC(=O)N3[C@H](CO)[C@@H](c4ccc(Br)cc4)[C@@H]3C2)c1	none (no result: NSD2 HMT inh)
C[C@@H]1CCCCO[C@@H](CN(C)C(=O)Cc2ccccc2)[C@@H](C)CN([C@H](C)CO)C(=O)c2cc(NC(=O)c3ccccc3)ccc2O1	none (no result: NSD2 HMT inh)

Screening results (PubChem)
